The test system of the test is V-C8 (BRCA2-deficient hamster cells). The test can be described thus: normalised cell viability (fraction of plate median); higher = more viable cells (less toxic). The following applies: 5 µM. Summed up:
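Cell viability was measured with a resazurin assay, normalised to the plate median (modified robust per cent of sample) and averaged over triplicate wells. Hamster V-C8 cells lacking BRCA2 and V-C8 cells with BRCA2 restored were seeded in 96-well plates. After 24 h, library drugs from 10 mM DMSO stocks were added at a final 5 μM in 100 μl medium and left for 3 days (screen 1) or 6 days (screen 2), with solvent-only wells alongside.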

Structures can show the parent of a compound that is named as a salt. ± gives the standard deviation of the averaged measurements. Over roughly 1,300 compounds, “normalised cell viability” has its median near 1; the lowest 2% begin near 0.14. Shown is part of a subset that was picked to be rich in the lowest values.

For `COc1ccc(CCN2CCC(Nc3nc4ccccc4n3Cc3ccc(F)cc3)CC2)cc1` [Astemizole], the normalised cell viability runs as follows: (treatment time: 3 days) 0.13 ± 0.0054; (treatment time: 6 days) 0.099 ± 0.003.
Taken in the same sequence, the figures for `CN1CCN(C(=O)OC2c3nccnc3C(=O)N2c2ccc(Cl)cn2)CC1` (stereo not given) [Zopiclone] were 1.11 ± 0.05 and 1.04 ± 0.061.
On the same counts, the results for `C[C@]12Cc3c[nH]nc3C[C@@H]1CC[C@@H]1[C@@H]2CC[C@@]2(C)[C@H]1CC[C@]2(C)O` [Stanozolol] are 1.07 ± 0.064 and 1.06 ± 0.036.
On the same counts, the results for `NCC(O)c1ccc(O)cc1` (racemic) [(+,-)-Octopamine hydrochloride] are 1.02 ± 0.083 and 1.1 ± 0.083.
Consider `CC[C@@]1(O)C(=O)OCc2c1cc1n(c2=O)Cc2cc3ccccc3nc2-1` [Camptothecine (S,+)], for which the normalised cell viability reads like this: (treatment time: 3 days) 0.148 ± 0.0039; (treatment time: 6 days) 0.109 ± 0.008.
On the same counts, the results for `CC[C@@]1([C@@H]2O[C@@H]([C@H]3O[C@@](O)(CO)[C@H](C)C[C@@H]3C)C[C@@H]2C)CC[C@H]([C@]2(C)CC[C@]3(C[C@H](O)[C@@H](C)[C@@H]([C@@H](C)[C@@H](OC)[C@H](C)C(=O)O)O3)O2)O1` [Monensin sodium salt] are 0.156 ± 0.0082 and 0.128 ± 0.0063.
Taken in the same sequence, the figures for `C[C@@H]1O[C@@H](O[C@@H]2C=C3CC[C@@H]4[C@H](CC[C@]5(C)[C@@H](c6ccc(=O)oc6)CC[C@]45O)[C@@]3(C)CC2)[C@H](O)[C@H](O)[C@H]1O` [Proscillaridin A] were 0.945 ± 0.013 and 0.908 ± 0.11.
Regarding `NC(=O)OCCCc1ccccc1` [Phenprobamate], the normalised cell viability runs as follows: (treatment time: 3 days) 1.14 ± 0.049; (treatment time: 6 days) 1.08 ± 0.15.
Taken in the same sequence, the figures for `COc1ccc(CN2CCNCC2)c(OC)c1OC` [Trimetazidine dihydrochloride] were 1.05 ± 0.06 and 1.06 ± 0.023.
Taken in the same sequence, the figures for `CCC1(C)CC(=O)NC(=O)C1` [Bemegride] were 0.925 ± 0.075 and 1.06 ± 0.055.
For `C[N+]1([O-])[C@@H]2C[C@@H](OC(=O)[C@H](CO)c3ccccc3)C[C@H]1[C@@H]1O[C@@H]12` (stereo not given in full) [Scopolamin-N-oxide hydrobromide], the normalised cell viability stood at 0.997 ± 0.074 (treatment time: 3 days) and 0.945 ± 0.092 (treatment time: 6 days).
Take `CN[C@@H]1[C@@H](O)[C@@H](O[C@@H]2[C@@H](O)[C@H](O[C@H]3O[C@H](CN)CC[C@H]3N)[C@@H](N)C[C@H]2N)OC[C@]1(C)O.CN[C@@H]1[C@@H](O)[C@@H](O[C@@H]2[C@@H](O)[C@H](O[C@H]3O[C@H]([C@@H](C)N)CC[C@H]3N)[C@@H](N)C[C@H]2N)OC[C@]1(C)O.CN[C@@H]1[C@@H](O)[C@@H](O[C@@H]2[C@@H](O)[C@H](O[C@H]3O[C@H]([C@@H](C)NC)CC[C@H]3N)[C@@H](N)C[C@H]2N)OC[C@]1(C)O` [Gentamicine sulfate]: the normalised cell viability was 0.961 ± 0.029 (treatment time: 3 days) and 0.955 ± 0.039 (treatment time: 6 days).
Regarding `C[C@]12CC[C@@H]3c4ccc(OC(=O)N(CCCl)CCCl)cc4CC[C@H]3[C@@H]1CC[C@@H]2O` [Estramustine], the normalised cell viability is, setting by setting: (treatment time: 3 days) 0.175 ± 0.019; (treatment time: 6 days) 0.213 ± 0.013.
Regarding `C[C@@H]1C[C@@H]([C@H](O)CC2CC(=O)NC(=O)C2)C(=O)[C@@H](C)C1` [Cycloheximide], the normalised cell viability runs as follows: (treatment time: 3 days) 0.132 ± 0.0063; (treatment time: 6 days) 0.142 ± 0.0068.
With `C(#CCN1CCCC1)CN1CCCC1` [Tremorine dihydrochloride], the normalised cell viability stood at 1.09 ± 0.065 (treatment time: 3 days) and 1.08 ± 0.06 (treatment time: 6 days).
Taken in the same sequence, the figures for `Oc1cc(Cl)ccc1Oc1ccc(Cl)cc1Cl` [Triclosan] were 0.974 ± 0.022 and 1 ± 0.02.
Taken in the same sequence, the figures for `CCN(C(C)=O)c1cccc(-c2ccnc3c(C#N)cnn23)c1` [Zaleplon] were 1.13 ± 0.075 and 0.981 ± 0.063.
For the molecule `CCCCCC[C@H]1C(=O)O[C@H](C)[C@H](NC(=O)c2cccc(NC=O)c2O)C(=O)O[C@@H](C)[C@@H]1OC(=O)CC(C)C` [Antimycin A], the normalised cell viability is, setting by setting: (treatment time: 3 days) 0.152 ± 0.0026; (treatment time: 6 days) 0.12 ± 0.011.
Consider `C[C@H](N)[C@H](O)c1ccc(O)c(O)c1` [Levonordefrin], for which the normalised cell viability reads like this: (treatment time: 3 days) 1.05 ± 0.05; (treatment time: 6 days) 1.02 ± 0.028.
On the same counts, the results for `C[N+]1(C)CCCC(OC(=O)C(O)(c2ccccc2)c2ccccc2)C1` (stereo not given) [Mepenzolate bromide] are 0.974 ± 0.054 and 1.08 ± 0.059.
On the same counts, the results for `S=C(NC1CCCCC1)N1CCC(c2cnc[nH]2)CC1` [Thioperamide maleate] are 1 ± 0.018 and 1.02 ± 0.014.
Regarding `O=C(CCCN1CCC(n2c(=O)[nH]c3ccccc32)CC1)c1ccc(F)cc1` [Benperidol], the normalised cell viability is, setting by setting: (treatment time: 3 days) 0.93 ± 0.029; (treatment time: 6 days) 0.969 ± 0.083.
On the same counts, the results for `C=C1[C@@H]2CC[C@H]3[C@]4(C)C[C@H](O[C@@H]5O[C@H](CO)[C@@H](OS(=O)(=O)O)[C@H](OS(=O)(=O)O)[C@H]5OC(=O)CC(C)C)C[C@@H](C(=O)O)[C@H]4CC[C@]3(C2)[C@@H]1O` [Atractyloside potassium salt] are 1.05 ± 0.051 and 1.09 ± 0.079.
For `C=CCC1(CC(C)C)C(=O)NC(=O)NC1=O` [Butalbital], the normalised cell viability is, setting by setting: (treatment time: 3 days) 1.1 ± 0.031; (treatment time: 6 days) 1.079 ± 0.0048.
On the same counts, the results for `CN1C[C@H](CNC(=O)OCc2ccccc2)C[C@@H]2c3cccc4c3c(cn4C)C[C@H]21` [Metergoline] are 0.1447 ± 0.00066 and 0.133 ± 0.017.
On the same counts, the results for `C=C(C)[C@@H]1[C@H]2OC(=O)[C@@H]1[C@]1(O)C[C@H]3O[C@]34C(=O)O[C@H]2[C@]14C` [Picrotoxinin] are 1.007 ± 0.0066 and 1.11 ± 0.061.
Taken in the same sequence, the figures for `C[C@]12CCC(=O)C=C1CC[C@@H]1[C@@H]2C(=O)C[C@]2(C)C(=O)CC[C@@H]12` [Adrenosterone] were 1.19 ± 0.085 and 1.11 ± 0.017.
For `CCN[C@@H](C)Cc1cccc(C(F)(F)F)c1` [Dexfenfluramine hydrochloride], the normalised cell viability turned out to be 0.908 ± 0.092 (treatment time: 3 days) and 1.02 ± 0.074 (treatment time: 6 days).
On the same counts, the results for `CCC(C)C1O[C@]2(C=C[C@@H]1C)C[C@@H]1CC(C/C=C(\C)[C@@H](OC3C[C@H](OC)[C@@H](OC4C[C@H](OC)[C@@H](O)[C@H](C)O4)[C@H](C)O3)[C@@H](C)/C=C/C=C3\COC4[C@H](O)C(C)=CC(C(=O)O1)[C@]34O)O2` (stereo not given in full) [Avermectin B1a] are 0.486 ± 0.016 and 0.475 ± 0.052.
Taken in the same sequence, the figures for `Fc1ccc(C(OCCN2CCN(CCCc3ccccc3)CC2)c2ccc(F)cc2)cc1` were 0.159 ± 0.0052 and 0.182 ± 0.012.
On the same counts, the results for `COc1cc([C@@H]2c3cc4c(cc3[C@H](O)[C@H]3COC(=O)[C@H]23)OCO4)cc(OC)c1OC` [Podophyllotoxin] are 0.126 ± 0.01 and 0.143 ± 0.0037.
In the case of `C[N+](C)(C)CCCCCCCCCC[N+](C)(C)C` [Decamethonium bromide], the normalised cell viability is, setting by setting: (treatment time: 3 days) 1.18 ± 0.34; (treatment time: 6 days) 1.019 ± 0.0077.
Consider `CN1C[C@H](C(=O)N[C@]2(C)O[C@@]3(O)[C@@H]4CCCN4C(=O)[C@H](Cc4ccccc4)N3C2=O)C[C@@H]2c3cccc4[nH]cc(c34)C[C@H]21` [Dihydroergotamine tartrate], for which the normalised cell viability came out at 1.06 ± 0.024 (treatment time: 3 days) and 1.02 ± 0.12 (treatment time: 6 days).
As for `CO[C@]12C[C@@H](COC(=O)c3cncc(Br)c3)CN(C)[C@@H]1Cc1cn(C)c3cccc2c13` [Nicergoline], the normalised cell viability (treatment time: 3 days) was determined as 0.886 ± 0.074 and the normalised cell viability (treatment time: 6 days) was 0.994 ± 0.033.
As to `CC1OC(OC2/C=C/C=C/C=C/C=C/CC/C=C/C=C/[C@H](C)[C@@H](O)[C@@H](C)[C@H](C)OC(=O)CC(O)CC(O)CC(O)CCC(O)C(O)C[C@]3(O)CC(O)C(C(=O)O)C(C2)O3)C(O)C(N)C1O` (stereo not given in full) [Nystatine], the normalised cell viability was 1.06 ± 0.055 (treatment time: 3 days) and 0.905 ± 0.084 (treatment time: 6 days).
The molecule `C[C@]12CC[C@H]3[C@@H](CCC4=CC(=O)CC[C@@H]43)[C@@H]1CC[C@@H]2O` [Nandrolone] returned a normalised cell viability (treatment time: 3 days) of 0.993 ± 0.11 and a normalised cell viability (treatment time: 6 days) of 1.02 ± 0.028.
Taken in the same sequence, the figures for `C[C@]12C[C@H]3S[C@H]3C[C@@H]1CC[C@@H]1[C@@H]2CC[C@]2(C)[C@@H](O)CC[C@@H]12` [Epitiostanol] were 1.04 ± 0.012 and 1.033 ± 0.01.
Turning to `C[CH2][Hg][S]c1ccccc1C(=O)[O-].[Na+]` [Thimerosal], the normalised cell viability by setting is: (treatment time: 3 days) 0.0995 ± 0.0026; (treatment time: 6 days) 0.126 ± 0.0061.
On the same counts, the results for `CC(C)(C)NCC(O)c1ccccc1Cl` (stereo not given) [Tulobuterol] are 1.07 ± 0.015 and 1.05 ± 0.086.
Taken in the same sequence, the figures for `C[N+]1(C)[C@@H]2CC[C@H]1C[C@@H](OC(=O)C(CO)c1ccccc1)C2` (stereo not given in full) [Methylatropine nitrate] were 1.11 ± 0.021 and 1.15 ± 0.091.
